Records with an inconclusive call do not appear. Activity calls are given as the source filed them. Calls come from the whole dose curve; as a rule, active = well fitted curve in the direction sought with a large enough effect; inconclusive = small, poorly fitted or top-dose-only effect, or another doubt; inactive = no such curve, though single readings can be large; an effect the other way counts as inactive or inconclusive. Peptide text beside a SMILES is read from it.

This passage reports Potency and outcome results from PubChem BioAssay (NCATS).

Experiment [1] deals with Pyruvate kinase (Leishmania mexicana) (UniProt Q27686). The experiment in a line: qHTS Validation Assay for Activators of Leishmania Mexicana Pyruvate Kinase (AID 959). In short, it runs like this: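 Luminescent ATP detection (PKLight) after a 1 h room-temperature reaction of 0.2 nM LmPYK E451W mutant with 0.5 mM PEP and 0.1 mM ADP at pH 7.2. Activity is normalized to DMSO-only control wells.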
Chain of Pyruvate kinase (Leishmania mexicana) (Q27686 2-499 E452W): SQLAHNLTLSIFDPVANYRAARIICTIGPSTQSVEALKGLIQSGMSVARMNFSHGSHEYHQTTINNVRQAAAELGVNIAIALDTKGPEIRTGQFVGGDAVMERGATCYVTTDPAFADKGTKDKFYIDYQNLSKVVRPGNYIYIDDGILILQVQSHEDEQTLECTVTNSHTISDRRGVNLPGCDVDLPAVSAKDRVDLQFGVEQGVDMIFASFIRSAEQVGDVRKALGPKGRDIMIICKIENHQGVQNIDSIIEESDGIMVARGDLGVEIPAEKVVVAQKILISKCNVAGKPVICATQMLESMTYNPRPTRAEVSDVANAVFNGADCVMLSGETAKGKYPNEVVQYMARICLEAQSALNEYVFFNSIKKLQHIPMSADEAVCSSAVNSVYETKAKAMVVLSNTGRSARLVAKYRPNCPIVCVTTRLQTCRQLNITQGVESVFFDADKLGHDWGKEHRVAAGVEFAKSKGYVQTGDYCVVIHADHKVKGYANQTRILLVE
In general terms: qHTS replaces the single test concentration by a dilution series.

Experiment [2] in a line: MultiTox-Fluor Cytotoxicity Assay - LYMP1-002 - Dead Cells (AID 960). Note: nearly all actives have a fitted effect of over 60% in size. In short, it runs like this:
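Cells were plated, rested 5 hr, then treated with compound dilution series for 16 hr at 37 C. After adding substrate reagent and 60 min at room temperature, dead-cell protease fluorescence gave concentration-response curves fitted by the Hill equation.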

Experiment [3] in a line: MultiTox-Fluor Cytotoxicity Assay - LYMP1-003 - Dead Cells (AID 961). Note: nearly all actives have a fitted effect of over 70% in size. Note: potency is the fitted concentration of half-maximal effect. In short, it runs like this:
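Dead-cell protease release, detected as bis-AAF-R110 fluorescence at 485/520 nm, was measured in LYMP1-003 cells after 16 h compound treatment at 37 C. AC50 values came from Hill-modeled qHTS curves normalized to DMSO (0%) and 15 uM tetraoctylammonium bromide (100%).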

A short description of experiment [4]: Cell Viability - LYMP1-003 - Assay at 24 hr (AID 963). Note: potency is the fitted concentration of half-maximal effect. In short, it runs like this: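 Cytotoxicity is scored as a concentration-dependent fall in ATP-linked luciferase signal in human lymphoblastoid LYMP1-003 cells treated 24 hr at 37 C in complete culture medium.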
Experiment [5] can be described thus: Cell Viability - LYMP1-003 - Assay at 40 hr (AID 964). Note: nearly all actives have a fitted effect of over 60% in size. Note: potency is the fitted concentration of half-maximal effect. In short, it runs like this:
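Luminescent ATP signal (CellTiter-Glo) served as the viability read-out after 40 hr compound treatment of human lymphoblastoid LYMP1-003 cells at 37 C. Decreases in ATP were fitted with the Hill equation to give AC50.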

Experiment [6] in a line: Cell Viability - LYMP2-003 (AID 965).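 Note: cells exposed to compounds for 24 h before reading; nearly all actives have a fitted effect of over 50% in size.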 Note: potency is the fitted concentration of half-maximal effect. In short, it runs like this:
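Acute cytotoxicity is scored as a concentration-dependent drop in intracellular ATP, measured by luciferase luminescence in human lymphoblastoid cells treated for 24 hours at 37 C. AC50 values derive from Hill-equation modelling.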

Experiment [7] is described as follows: Cell Viability - LYMP2-004 (AID 966). Note: nearly all actives have a fitted effect of over 65% in size. Note: potency is the fitted concentration of half-maximal effect. An outline of the steps:
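qHTS cytotoxicity: human lymphoblastoid line, 24 hr compound treatment, 37 C, complete medium. Viability read as cellular ATP via luciferase luminescence; tetraoctylammonium bromide served as positive control.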

Experiment [8] is described as follows: Cell Viability - LYMP2-005 (AID 967). Note: potency is the fitted concentration of half-maximal effect. An outline of the steps:
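qHTS viability screen in LYMP2-005 cells: 24 h at 37 C with compound, ATP luminescence via CellTiter-Glo, AC50 from Hill curves.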

Experiment [9] can be described thus: Cell Viability - LYMP2-009 (AID 968). Note: nearly all actives have a fitted effect of over 55% in size. Note: potency is the fitted concentration of half-maximal effect.
Experiment [10] can be described thus: Cell Viability - LYMP2-011 (AID 969). Note: nearly all actives have a fitted effect of over 60% in size. Note: potency is the fitted concentration of half-maximal effect. An outline of the steps: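 In this qHTS cytotoxicity format, compounds are tested across concentrations on human lymphoblastoid cells in complete medium for 24 hours at 37 C. Viability is taken as cellular ATP measured by luciferase luminescence.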

Turning to `O=Nc1c(-c2c(O)[nH]c3cc(Br)ccc23)[nH]c2ccccc12`, the Potency entry in [1] was “inactive”.
With `c1ccc2[nH]c(-c3cscn3)nc2c1`, the call in [2] was inactive. In addition, the Potency entry in [3], in experiment [4], in [5], in experiment [6], in [7] and in experiment [8] was “inactive” each time. The Potency result in experiment [9] and in experiment [10] was “inactive” each time.
Regarding `CN(C)c1ccc2nc3ccc(=[N+](C)C)cc-3sc2c1`, the Potency is 39.8 µM (active) in experiment [3]; 7.94 µM (active) in experiment [4]; 3.98 µM (active) in experiment [5]; 3.98 µM (active) in experiment [6]; 5.01 µM (active) in [7]; 5.01 µM (active) in experiment [8]. The Potency in experiment [9] was 5.01 µM (active); in experiment [10], 6.31 µM (active).
For the compound `O=c1ccc2ccc(O)c(O)c2o1`, the Potency in [1] was 15.8 µM (active).
For the compound `CS(=O)(=O)OCCCCOS(C)(=O)=O`, the call in experiment [2] was inactive. In addition, the Potency result in experiment [3], in experiment [4], in experiment [5], in experiment [6], in experiment [7] and in experiment [8] was “inactive” throughout. For the same compound, the Potency entry in experiment [9] and in experiment [10] was “inactive” throughout.
Consider `CCc1nc(N)nc(N)c1-c1ccc(Cl)cc1`, for which the result in [2] was inactive. The Potency result in experiment [3], in experiment [6], in experiment [7] and in experiment [8] was “inactive” each time. Moreover, the Potency in [5] was 7.94 µM (active).
On to `COc1c2occc2cc2ccc(=O)oc12`, for which the outcome in [2] was inactive. Also, the Potency result in experiment [3], in experiment [4], in experiment [5], in experiment [6], in [7] and in [8] was “inactive” in each case. In addition, the Potency result in [9] and in experiment [10] was “inactive” each time.
In the case of `CCCc1cc(=O)[nH]c(=S)[nH]1`, in experiment [2], the call was inactive. In addition, the Potency result in [3], in experiment [4], in experiment [5], in [6], in [7] and in experiment [8] was “inactive” throughout. Also, the Potency entry in experiment [9] and in [10] was “inactive” each time.
For `CCCCC(CC)COC(=O)C(C#N)=C(c1ccccc1)c1ccccc1` (stereo unspecified), the Potency result in experiment [3], in [4], in experiment [5], in experiment [6], in experiment [7] and in experiment [8] was “inactive” in each case. Also, the Potency entry in experiment [9] and in [10] was “inactive” throughout.
As for `NNc1nncc2ccccc12`, in [1], the Potency result is “inactive”.
As to `CC(=O)Nc1ccc(O)cc1`, the compound was called inactive in experiment [2]. Further, the Potency result in experiment [3], in [4], in experiment [5], in experiment [6], in [7] and in experiment [8] was “inactive” each time. For the same compound, the Potency result in experiment [9] and in [10] was “inactive” each time.
With `O=c1c(O)c(-c2ccc(O)cc2O)oc2cc(O)cc(O)c12`, the Potency in experiment [1] was 20 µM (active).
Consider `NS(=O)(=O)c1cc(C(=O)O)c(NCc2ccco2)cc1Cl`, for which, in experiment [2], the compound was called inactive. Besides, the Potency result in experiment [3], in experiment [4], in experiment [5], in experiment [6], in [7] and in [8] was “inactive” in each case. For the same compound, the Potency result in experiment [9] and in [10] was “inactive” throughout.
On to `COC(=O)[C@H](Cc1ccccc1)NC(=O)[C@@H](N)CC(=O)O` (H-Asp-Phe-OMe), for which the Potency result in experiment [3], in experiment [4], in experiment [5], in experiment [6], in [7] and in experiment [8] was “inactive” each time. Besides, the Potency result in experiment [9] and in experiment [10] was “inactive” throughout.
For the compound `Cc1cc(O)c2c(c1)C(=O)c1cc(O)cc(O)c1C2=O`, in [2], the compound was called inactive. The Potency entry in experiment [3], in experiment [4], in experiment [5], in experiment [6], in [7] and in experiment [8] was “inactive” in each case. For the same compound, the Potency entry in experiment [10] was “inactive”.
For the compound `Cc1cccc(C#Cc2ccccc2)n1`, in experiment [1], the Potency entry was “inactive”.
Consider `O=c1c(O)c(-c2cc(O)c(O)c(O)c2)oc2cc(O)cc(O)c12`, for which the Potency in [1] was 2 µM (active).
In the case of `Cc1ccc(C)c(OCCCC(C)(C)C(=O)O)c1`, the compound was called inactive in experiment [2]. Further, the Potency result in [3], in experiment [4], in experiment [5], in experiment [6], in experiment [7] and in experiment [8] was “inactive” throughout. Also, the Potency entry in experiment [9] and in [10] was “inactive” throughout.
As to `Nc1ccc(S(N)(=O)=O)cc1`, the outcome in experiment [2] was inactive. The Potency result in [3], in experiment [4], in experiment [5], in experiment [6], in [7] and in experiment [8] was “inactive” each time. For the same compound, the Potency result in experiment [9] and in experiment [10] was “inactive” throughout.
